A short description of test [1]: qHTS assay to identify small molecule antagonists of the thyroid receptor (TR) signaling pathway - cell viability counter screen (AID 743064). Further: nearly all actives have a fitted effect of over 50% in size. Further: potency means the concentration at half of the fitted maximal effect. The method, boiled down:
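In-well cytotoxicity read by CellTiter-Fluor (30 min, 37 C) following 23.5 h exposure of GH3 cells bearing a TRE-luciferase sensor. Compounds were added alongside 1 nM (final) T3 to drive TR transactivation.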
(qHTS replaces the single test concentration by a dilution series.)

The nature of test [2]: qHTS assay to identify small molecule antagonists of the thyroid receptor (TR) signaling pathway (AID 743065). Further: nearly all actives have a fitted effect of over 55% in size. Further: potency means the concentration at half of the fitted maximal effect. The method in brief:
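GH3.TRE-Luc rat pituitary cells carrying two TR response elements driving luciferase were plated for 4 h, given compound plus 1 nM T3 (final), and incubated 23.5 h at 37 C. ONE-Glo luminescence measured reporter inhibition; CellTiter-Fluor fluorescence tracked cytotoxicity.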

Test [3] deals with thyroid hormone receptor (rat, GH3 cells). The experiment in a line: qHTS assay to identify small molecule agonists of the thyroid receptor (TR) signaling pathway (AID 743066; calls by dose curve).
Test [4] in a line: qHTS assay to identify small molecule antagonists of the estrogen receptor alpha (ER-alpha) signaling pathway - cell viability counter screen (AID 743074; calls by dose curve;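 further: HEK293 cells carrying ER-alpha-UAS-bla reporter stimulated with 17beta-estradiol; nearly all actives have a fitted effect of over 45% in size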).
Test [5] can be described thus: qHTS assay to identify small molecule antagonists of the estrogen receptor alpha (ER-alpha) signaling pathway using the BG1 cell line - cell viability counter screen (AID 743081).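 Further: compound given together with 17beta-estradiol as the ER stimulus; series mostly up to about 70 µM; nearly all actives have a fitted effect of over 45% in size.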
For the next test, the target named is Aromatase (Homo sapiens) (UniProt P11511). The experiment in a line: qHTS assay to identify aromatase inhibitors (AID 743083). Further: nearly all actives have a fitted effect of over 55% in size. Further: potency means the concentration at half of the fitted maximal effect.
Aromatase (Homo sapiens), sequence (P11511 whole entry, looked up): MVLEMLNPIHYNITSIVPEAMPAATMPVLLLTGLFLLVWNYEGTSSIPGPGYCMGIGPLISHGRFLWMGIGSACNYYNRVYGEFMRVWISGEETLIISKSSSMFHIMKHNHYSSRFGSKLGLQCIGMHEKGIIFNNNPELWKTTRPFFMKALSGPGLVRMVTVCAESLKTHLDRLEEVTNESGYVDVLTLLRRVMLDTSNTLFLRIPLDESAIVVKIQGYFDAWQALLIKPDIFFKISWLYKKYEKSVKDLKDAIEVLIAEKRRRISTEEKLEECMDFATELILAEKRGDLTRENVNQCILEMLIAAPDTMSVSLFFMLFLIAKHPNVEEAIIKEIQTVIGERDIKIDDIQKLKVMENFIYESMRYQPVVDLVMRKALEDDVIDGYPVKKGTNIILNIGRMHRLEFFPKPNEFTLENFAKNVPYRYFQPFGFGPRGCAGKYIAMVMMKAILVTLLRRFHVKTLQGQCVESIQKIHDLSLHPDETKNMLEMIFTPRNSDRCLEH
Test [6] can be described thus: qHTS assay to identify aromatase inhibitors - cell viability counter screen (AID 743084).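 Further: cells stimulated with testosterone during compound exposure; nearly all actives have a fitted effect of over 55% in size.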 Further: potency means the concentration at half of the fitted maximal effect.
The nature of test [7]: qHTS assay to identify small molecule that activate the aryl hydrocarbon receptor (AhR) signaling pathway - cell viability counter screen (AID 743086).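 Further: HepG2 liver cells carrying the AhR DRE luciferase reporter; series mostly up to about 70 µM; nearly all actives have a fitted effect of over 45% in size.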 The method, boiled down: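 HepG2-AhR-luc (HG2L7.5c1) cells, 4000/well, were preincubated 5 h at 37C, exposed to compound in qHTS format for 24 hr at 37C, then given CellTiter-Fluor for 30 min; viability was read as fluorescence in the reporter wells.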

Test [8] concerns the target Peroxisome proliferator-activated receptor gamma (Homo sapiens) (UniProt P37231). The experiment in a line: qHTS assay to identify small molecule agonists of the peroxisome proliferator-activated receptor gamma (PPARg) signaling pathway (AID 743094; active means well fitted activation curve with a large enough effect in the signal ratio in the repeat runs, not every such curve was filed as active; the % refers to the signal ratio; further: potency means the concentration at half of the fitted maximal effect). The method, boiled down:
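Beta-lactamase FRET fluorescence was the read-out after a 1 h room-temperature substrate step, following 17 h compound treatment at 37C of HEK293H cells expressing a UAS-driven bla reporter responsive to PPARg.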

For test [9] the target is unchanged. In words: qHTS assay to identify small molecule antagonists of the peroxisome proliferator-activated receptor gamma (PPARg) signaling pathway (AID 743191; calls by dose curve; further: series mostly up to about 63 µM; nearly all actives have a fitted effect of over 30% in size). The method in brief: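 GeneBLAzer PPARg UAS-bla HEK293H cells carrying a UAS-driven beta-lactamase reporter were plated at 3000 cells/well, preincubated 5 h at 37C, then given compound for 17 h at 37C; LiveBLAzer B/G FRET substrate was read after 1 h at room temperature.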

A short description of test [10]: qHTS assay to identify small molecule antagonists of the peroxisome proliferator-activated receptor gamma (PPARg) signaling pathway - cell viability counter screen (AID 743194). Further: nearly all actives have a fitted effect of over 55% in size. Further: potency means the concentration at half of the fitted maximal effect. The method in brief: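 PPARg-UAS-bla HEK293H cells were plated, rested 5 h at 37 C, then treated with compounds plus rosiglitazone (50 nM final) for 17 h at 37 C; viability was then read by CellTiter-Glo luminescence after 30 min at room temperature.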

A short description of test [11]: qHTS assay for small molecule agonists of the antioxidant response element (ARE) signaling pathway - cell viability counter screen (AID 743203; calls by dose curve; further: nearly all actives have a fitted effect of over 55% in size; further: potency means the concentration at half of the fitted maximal effect). The method, boiled down:
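HepG2 cells carrying ARE-driven beta-lactamase; 2,000 cells/well; 5 hrs plating; compound pinned from DMSO; 16 hrs 37C/5% CO2; CellTiter-Glo added; 30 min RT; luminescence.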

Test [12] is described as follows: qHTS assay for small molecule activators of the heat shock response signaling pathway - cell viability counter screen (AID 743209). Further: nearly all actives have a fitted effect of over 50% in size. Further: potency means the concentration at half of the fitted maximal effect. The method, boiled down:
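Luminescence from CellTiter-Glo, added after the beta-lactamase FRET read, gave the viability signal. Cells were HSE-bla HeLa treated with DMSO-dissolved compounds for 5 h at 37 C following overnight plating.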

Test [13] is described as follows: qHTS assay for small molecule activators of the heat shock response signaling pathway (AID 743210; active means well fitted activation curve with a large enough effect in the signal ratio in the repeat runs, with a control signal flat, not every such curve was filed as active; the % refers to the signal ratio;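 further: HeLa cells with beta-lactamase reporter driven by heat shock elements; series mostly up to about 63 µM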). The method in brief: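 Reporter gene assay: HeLa cells stably bearing an HSE-bla construct, compound treatment 5 h at 37 C, LiveBLAzer substrate 2.5 h at RT, fluorescence intensity.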
A short description of test [14]: qHTS assay for small molecule agonists of the antioxidant response element (ARE) signaling pathway (AID 743202; active means well fitted activation curve with a large enough effect in the signal ratio in the repeat runs, not every such curve was filed as active; the % refers to the signal ratio). The method, boiled down: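 Compounds delivered in DMSO to ARE-bla HepG2 cells (2,000 cells/well, pre-incubated 5 h) and left 16 h at 37 C. LiveBLAzer B/G FRET substrate then added for 2 h at RT before fluorescence reading.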
Test [15] has as its target Aryl hydrocarbon receptor (Homo sapiens) (UniProt P35869). In words: qHTS assay to identify small molecule that activate the aryl hydrocarbon receptor (AhR) signaling pathway (AID 743085).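 Further: HG2L7.5c1 human HepG2 liver cells with stably integrated DRE-driven firefly reporter; series mostly up to about 70 µM; nearly all actives have a fitted effect of over 15% in size.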 The method in brief: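 Luminescence (ONE-Glo) from a dioxin-responsive-element luciferase reporter in HG2L7.5c1 HepG2 cells after 24 hr compound exposure at 37C; viability measured by CellTiter-Fluor fluorescence beforehand.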

The target in test [16] is Estrogen receptor (Homo sapiens) (UniProt P03372). In words: qHTS assay to identify small molecule agonists of the estrogen receptor alpha (ER-alpha) signaling pathway (AID 743075; calls by dose curve;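 further: HEK293 GripTite cells with ER-alpha and UAS-driven beta-lactamase reporter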).
Estrogen receptor (Homo sapiens), sequence (P03372 whole entry, looked up): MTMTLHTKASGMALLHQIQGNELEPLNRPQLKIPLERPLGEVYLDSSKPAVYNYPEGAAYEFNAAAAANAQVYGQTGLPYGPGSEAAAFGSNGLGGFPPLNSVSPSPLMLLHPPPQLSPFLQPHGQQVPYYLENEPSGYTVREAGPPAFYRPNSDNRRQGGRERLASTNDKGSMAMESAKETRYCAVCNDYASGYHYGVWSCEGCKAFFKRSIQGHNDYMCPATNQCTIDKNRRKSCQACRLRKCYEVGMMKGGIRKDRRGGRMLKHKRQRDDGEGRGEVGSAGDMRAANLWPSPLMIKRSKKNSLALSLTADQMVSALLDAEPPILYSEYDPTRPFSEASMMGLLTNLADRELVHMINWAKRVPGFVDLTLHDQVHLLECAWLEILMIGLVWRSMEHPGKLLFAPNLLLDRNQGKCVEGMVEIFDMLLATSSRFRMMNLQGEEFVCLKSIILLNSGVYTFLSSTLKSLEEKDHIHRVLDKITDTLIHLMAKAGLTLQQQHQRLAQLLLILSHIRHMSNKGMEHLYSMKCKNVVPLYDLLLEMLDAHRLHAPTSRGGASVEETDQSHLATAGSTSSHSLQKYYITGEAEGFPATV
For test [17] the target is unchanged. In words: qHTS assay to identify small molecule agonists of the estrogen receptor alpha (ER-alpha) signaling pathway using the BG1 cell line (AID 743079). Further: nearly all actives have a fitted effect of over 20% in size.
Test [18] is described as follows: qHTS assay to identify small molecule antagonists of the estrogen receptor alpha (ER-alpha) signaling pathway using the BG1 cell line (AID 743080; calls by dose curve;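 further: BG1 cells stimulated with 17beta-estradiol alongside compound; series mostly up to about 70 µM; nearly all actives have a fitted effect of over 25% in size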). The method in brief: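 Quantitative HTS on the Tox21 10K library: BG1 cells with endogenous ER-alpha and ERE-luciferase reporter, 17beta-estradiol stimulation, 21.5 h compound exposure, luminescence endpoint with parallel fluorescence cytotoxicity counter-read.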

The structures appear in SMILES notation. “And” between values parts separate entries of the source, which are not always exact repeats. Equal values may be shown once. Inconclusive results are not listed. The source made the active and inactive calls. Unless noted, the call rests on the fitted dose curve; in most records, active means well fitted curve in the direction sought with a large enough effect in the repeat runs; inconclusive means weak or mixed curves; inactive means no such curve, though single readings can be large; an effect the other way counts as inactive or inconclusive.

Peroxisome proliferator-activated receptor gamma (Homo sapiens), sequence (P37231 whole entry, looked up): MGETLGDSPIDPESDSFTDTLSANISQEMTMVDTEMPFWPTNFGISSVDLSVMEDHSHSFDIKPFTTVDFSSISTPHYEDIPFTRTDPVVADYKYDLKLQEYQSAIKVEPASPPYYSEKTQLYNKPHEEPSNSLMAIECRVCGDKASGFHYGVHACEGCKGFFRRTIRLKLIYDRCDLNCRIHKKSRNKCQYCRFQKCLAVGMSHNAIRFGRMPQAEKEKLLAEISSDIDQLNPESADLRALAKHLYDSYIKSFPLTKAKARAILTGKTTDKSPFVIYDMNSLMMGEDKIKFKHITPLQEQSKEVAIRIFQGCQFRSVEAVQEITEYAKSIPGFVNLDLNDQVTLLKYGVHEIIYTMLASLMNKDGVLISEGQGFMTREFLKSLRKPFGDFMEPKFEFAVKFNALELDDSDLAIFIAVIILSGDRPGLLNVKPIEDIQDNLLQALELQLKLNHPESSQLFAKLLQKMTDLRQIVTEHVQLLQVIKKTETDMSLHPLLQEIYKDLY
Aryl hydrocarbon receptor (Homo sapiens), sequence (P35869 whole entry, looked up): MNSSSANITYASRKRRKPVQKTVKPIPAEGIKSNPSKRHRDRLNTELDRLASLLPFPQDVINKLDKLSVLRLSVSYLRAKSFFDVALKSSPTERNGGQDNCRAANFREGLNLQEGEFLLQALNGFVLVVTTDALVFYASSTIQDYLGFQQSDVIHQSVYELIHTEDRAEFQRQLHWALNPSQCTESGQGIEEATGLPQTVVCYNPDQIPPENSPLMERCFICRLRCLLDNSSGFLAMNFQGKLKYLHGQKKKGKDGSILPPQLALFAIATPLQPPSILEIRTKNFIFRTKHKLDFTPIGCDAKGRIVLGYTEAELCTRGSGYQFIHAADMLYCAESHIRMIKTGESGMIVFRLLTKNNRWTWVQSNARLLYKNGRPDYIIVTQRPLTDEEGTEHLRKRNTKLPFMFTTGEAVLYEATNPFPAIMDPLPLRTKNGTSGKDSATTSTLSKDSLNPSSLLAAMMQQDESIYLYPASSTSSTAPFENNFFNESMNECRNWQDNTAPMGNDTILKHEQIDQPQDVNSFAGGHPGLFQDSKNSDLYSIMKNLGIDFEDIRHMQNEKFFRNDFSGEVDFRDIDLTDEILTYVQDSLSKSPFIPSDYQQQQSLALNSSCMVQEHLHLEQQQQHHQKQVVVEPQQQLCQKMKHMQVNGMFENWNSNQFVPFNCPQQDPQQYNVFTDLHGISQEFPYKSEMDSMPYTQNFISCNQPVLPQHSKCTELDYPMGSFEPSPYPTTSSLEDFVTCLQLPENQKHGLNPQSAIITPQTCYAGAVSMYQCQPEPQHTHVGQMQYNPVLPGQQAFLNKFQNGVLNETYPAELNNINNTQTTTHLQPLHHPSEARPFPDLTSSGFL

On to `COc1ccc(NC(=O)CC(C)=O)cc1`, for which the Potency entry (in test [1]; in test [2]; in test [4]; in [5]; in the test with Aromatase (Homo sapiens); in test [6]) was “inactive” each time. Moreover, the Potency entry in test [7], in [8], in test [9], in test [10], in test [11] and in test [12] was “inactive” in each case. The Potency entry in test [13] was “inactive”. Besides, the molecule was classed as inactive in test [3].

Consider `CN(C)C(=O)COC(=O)Cc1ccc(OC(=O)c2ccc(N=C(N)N)cc2)cc1`, for which the Potency result in test [1], in [2], in test [4], in test [5], in [7] and in [10] was “inactive” in each case. Also, the Potency result in [14], in [11], in test [12] and in [13] was “inactive” throughout. The result in test [3] was inactive.

`C[C@@H](O)[C@H](N)C(=O)O`: the Potency entry (in [1]; in test [2]; in test [4]; in test [5]; with Aromatase (Homo sapiens); in test [6]) was “inactive” in each case. The Potency entry in test [15], in [7], in test [8], in [9], in test [10] and in test [12] was “inactive” throughout. Further, the Potency result in test [13] is “inactive”. In addition, the result in test [3] was inactive.

`CCc1oc2ccccc2c1C(=O)c1cc(I)c(O)c(I)c1`: the Potency is 29.8 µM (active) in test [1]; 21.1 µM (active) in test [2]; 0.952 µM (active) in test [8]; 13.3 µM (active) in test [10]; 26.6 µM (active) in test [11]. Besides, the molecule was called inactive in test [3]. The Potency result in [16], in test [5], in test [6], in test [7], in [9] and in [12] was “inactive” each time.

`Nc1ccc(C(=O)O)c(O)c1`: the Potency entry (in test [1]; in test [2]; in test [4]; in [5]; in the test with Aromatase (Homo sapiens); in test [6]) was “inactive” in each case. Also, the Potency entry in test [15], in test [7], in test [8], in [10], in test [14] and in test [11] was “inactive” in each case. In addition, the Potency result in test [12] and in test [13] was “inactive” in each case. The result in test [3] was inactive.

As for `O=C1C(c2[nH]c3ccc(S(=O)(=O)O)cc3c2O)=Nc2ccc(S(=O)(=O)O)cc21`, the Potency entry (in test [1]; in test [2]; in test [4]; in test [5]; with Aromatase (Homo sapiens); in [6]) was “inactive” throughout. The Potency result in test [15], in [7], in test [8], in [9], in test [10] and in test [11] was “inactive” throughout. Also, the Potency entry in test [12] and in test [13] was “inactive” in each case. In [3], the call was inactive.

`O=C1c2ccccc2C(=O)N1SC1CCCCC1`: the Potency is 30.6 µM (active) and 21.7 µM (active) in test [1]; 24.3 µM (active) and 15.4 µM (active) in [2]; 43.2 µM (active) in the test with Aromatase (Homo sapiens); 27.3 µM (active) and 24.3 µM (active) in test [6]; 54.9 µM (active) in [10]; 48.5 µM (active) and 34.4 µM (active) in [11]. In addition, the Potency in [12] was 54.9 µM (active). Further, the call in test [3] was inactive. Also, the Potency entry in test [16], in [17], in [18], in test [5], in test [15] and in test [7] was “inactive” throughout.

Turning to `CCC(CC)C(C)CCOC(C)=O` (stereo not given), the Potency result (in test [1]; in test [2]; in test [4]; in test [5]; with Aromatase (Homo sapiens); in test [6]) was “inactive” in each case. For the same molecule, the Potency result in [15], in [7], in [8], in test [10], in test [14] and in [11] was “inactive” in each case. For the same molecule, the Potency result in test [12] and in test [13] was “inactive” each time. In addition, the molecule was classed as inactive in test [3].

(Values after PubChem BioAssay (Tox21).)
